In the supplement of paper PMC10338343:
± gives the standard deviation.

system: MILI (PIWIL2) piRISC loaded with L1MC piRNA (26 nt); test: pre-steady-state target cleavage rate (min^-1); guide: L1MC piRNA 5'p-UAACUAAAUACUAUGCAAGCUGUAGG; MIWI and MILI are mouse PIWI proteins and EfPiwi is from a freshwater sponge; tags in brackets are library labels; higher = faster piRNA-guided slicing of the target; conditions: auxiliary factor: 500 nM mouse GTSF1
Summary of the method: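 In HEPES–potassium acetate buffer at 33 °C, […] transcribed, DNA-blocked target RNA library was mixed with 1 nM active affinity-purified piRISC carrying one synthetic guide, with or without 500 nM GTSF1 partner protein, for 0–8 or 0–960 min. Uncleaved targets were sequenced and normalised to depth and to weakly complementary targets; three trials were pooled and k3 was capped at 0.0001 min^-1. The pre-steady-state cleavage rate followed from a burst-and-steady-state fit.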
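Note: 1 nM active piRISC with 0.1 nM target library at 33 °C single turnover.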

Sequence	pre-steady-state target cleavage rate
UCCUGGAUGUGCUUGCAUAGUAUUAGUUA	0.0236 ± 0.0068
UCCUGGAUGUCGAUGCAUAGCAUUUAGUUA	0.0232 ± 0.0085
UCCUGGAUGUCCUUGCAUAGUUAUUAGUUA	0.00901 ± 0.004
UCCUGGAUGUGGUUGCAUAGUAUUUAGAUA	0.0485 ± 0.021
UCCUGGAUCAGCUACGAUAGUAUUUAGUAA	0.0254 ± 0.0088
UCCUGGAUGUGCUUGCAUAGUAUUUAGGUA	0.0373 ± 0.011
UCCUGGAACAGCUUGCAUAGAAAUUAGUUA	0.0351 ± 0.0085
UCCUGGAUCUGCUUGCAUAGUAUUUACAAA	0.104 ± 0.022
UCCUCCUACAGCUUGCAUAGCUAUUUAGUUA	0.0126 ± 0.0058
UCCUCCUACAGCUUCCAUACUAUUUAGUUA	0.0171 ± 0.0071
UCCUGGAUGUCGAUGCAUAGUAUUUAGUCUA	0.0115 ± 0.0055
UCCUGGAUGAGCUUGCAUAGUAUAUUGUUA	0.0743 ± 0.017
UCCUGGAUGUCCUUGCAUAGUAUUUGUUA	0.0123 ± 0.0057
UCCUGGAACAGCUUGCUUAGUAUUUAGAAA	0.142 ± 0.029
UCCUGGAUGUCCUUGCAUAGUUUUUUGUUA	0.00821 ± 0.0052
UCCUGGAUGAGCUUGCAUAGUAUUUUGAUA	0.0343 ± 0.014
UCCUGGUACAGCUUGCAUUGUAUUAAGUUA	0.0503 ± 0.011
UCCUGGAUGUCGAACGAUAGUAAUAAGUUA	< 0.0001

Sequence	pre-steady-state target cleavage rate
UCCUGGUACAGGUUGCAUAGUAUUUAGAAA	0.043 ± 0.013
UCCUGGUACAGCUUGCAUACUAUAUAGUUA	0.0326 ± 0.013
UCCUGGAUGUCGAACGAUAGUAUUUUAGUUA	< 0.0001
UCCUGGUACACGUUGCAUAGUAUUUUCAAA	0.02 ± 0.011
UCCUGGUACAGCUUGCAUAGAUUUUAGAAA	0.00722 ± 0.0042
UCCUCCAUCAGCUUGCAUAGUAUUUAGAAA	0.0615 ± 0.017
UCCUGGAACACCUUGCAUAGAAUUUAGUUA	0.0907 ± 0.036
UCCUGGAUGUCGUUGCAUAGUAUUCAGUUA	0.0553 ± 0.018
UCCUGGAUGUCCUAGCAUACUAUUUAGUUA	0.0115 ± 0.0063
UCCUGCUACAGCUUGCAUAGUAUUAUCAAA	0.0862 ± 0.026
UCCUCCUACAGCUUGCAUAGUAUUUUCAAA	0.232 ± 0.044
UCCUGGAUCUCCUUGCAUAGUAUUUACAAA	0.0872 ± 0.018
UCCUGGAUGAGCUAGCAUAGUAUUUACAAA	0.0471 ± 0.015
UCCUCCUACAGCUUGCUAAGUAUUUAGUAA	0.0708 ± 0.013
UCCUCCUACAGCUUGCAUAGAAUUUUCAAA	0.0466 ± 0.015
UCCUGGUAGUCCUUGCAUAGUAUUUUCAAA	0.0125 ± 0.0059
UCCUGGAUGAGCUACCAUAGUAUUUAGAAA	0.00557 ± 0.0043
UCCUCCUACAGCUUGCAAUGUAUUUUCAAA	0.0219 ± 0.0065
